M1 antag: blocks the rat M1 muscarinic receptor response to acetylcholine; P08482; AID 628; 64,000 tested, 3.4% active; B-score at 10 µM; CHO-M1 cells, Fluo-4 calcium, ACh EC80 antagonist mode; active compounds read low;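 active means calcium fluorescence response, raw or row-and-column corrected B-score, differing from the plate sample mean either way at a set confidence level, mostly lower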
Hsp90 inh: displaces geldanamycin probe from tumor Hsp90; P07900; NCI-N417 lysate Hsp90, Cy3B-geldanamycin FP displacement; inhibition, % at 30 µM; 64,000 tested, 0.35% active; AID 429;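 active means inhibition above 50%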
DUSP1 inh: inhibitors of human MKP-1 phosphatase; P28562; recombinant MKP-1, OMFP hydrolysis fluorescence; inhibition, %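 (compounds tested at a single concentration somewhere between 10 and 100 µM)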; 65,000 tested, 0.15% active; AID 374;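 active means inhibition above about 50%, limit read from the data; inconclusive means inhibition over screen mean plus 3 SD, below that limit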
MMP-13 inhibitor: blocks human MMP13 activity. P45452. MMP-13 fTHP FRET cleavage, Mca fluorescence. inhibition, % at 4 µM. 65,000 tested, 0.07% active;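 active means inhibition above the mean of compound-free control plate wells plus 3 SD, cut at about 14% in these data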
M1 agonist: M1 muscarinic receptor agonism; CHO-M1 cells, Fluo-4 calcium fluorescence, agonist mode; active compounds read high; B-score at 10 µM; 64,000 tested, 3% active;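 active means fluorescence rise, raw or as B-score row- and column-corrected plate score, outside the 99.7% band of its plate's samples, either direction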
Cdc25B inh: human M-phase inducer phosphatase 2 inhibition. P30305. inhibition, %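 (compounds tested at 10 µM final in the well)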. AID 368. recombinant Cdc25B, OMFP fluorescence Ex485/Em525. 65,000 tested, 0.1% active; in the data active means inhibition above about 50%
M1 agonist conf: confirmation of rat M1 muscarinic receptor agonists. 1,700 tested, 19% active. fluorescence change (max-min) at 10 µM. shares compounds with M1 agonist. AID 1488. CHO-M1 cells, Fluo-4 calcium fluorescence, agonist mode; actives lie on both sides;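 active means fluorescence change differs from the solvent-only DMSO control mean at a set confidence level in both duplicate runs; inconclusive means differs from solvent-only control mean in just one of two runs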;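 further: an EC20 dose of acetylcholine follows compound addition during the same imaging run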
M4 agonist ctr: counter-screen for M1 agonists: activity at rat M4 receptor | shares compounds with M1 agonist | CHO M4/Gqi5 cells, Fluo-4 calcium fluorescence, agonist mode; actives lie on both sides | fluorescence change (max-min) at 10 µM | AID 1741 | 1,700 tested, 9% active;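 active means fluorescence change differing from the plate's solvent-only control wells at 99.7% confidence in both duplicates, whether higher or lower; inconclusive means differs from solvent controls in only one of two duplicates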
Target sequence (P08485 whole entry, looked up): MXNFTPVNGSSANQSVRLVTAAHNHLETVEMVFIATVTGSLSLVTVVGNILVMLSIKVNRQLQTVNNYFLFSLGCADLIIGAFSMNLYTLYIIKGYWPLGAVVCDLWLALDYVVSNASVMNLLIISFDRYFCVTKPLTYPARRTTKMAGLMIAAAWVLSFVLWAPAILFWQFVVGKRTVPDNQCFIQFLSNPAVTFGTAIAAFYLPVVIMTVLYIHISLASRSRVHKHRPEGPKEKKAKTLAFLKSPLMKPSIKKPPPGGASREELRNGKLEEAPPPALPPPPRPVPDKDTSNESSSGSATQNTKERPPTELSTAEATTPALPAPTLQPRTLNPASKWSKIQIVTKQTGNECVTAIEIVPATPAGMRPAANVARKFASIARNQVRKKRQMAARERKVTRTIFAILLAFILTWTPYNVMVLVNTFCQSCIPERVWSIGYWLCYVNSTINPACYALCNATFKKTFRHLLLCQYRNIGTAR
Of the large screens only hits and unclear results are named; the others gave an inactive call (follow-up assays come after a bar, where shown). Rows were chosen to be rich in hits. Some 6.1% of all compounds tested hit in one or more screens of this group.

CCN(C(=O)COc1cc(=O)n(CC)c2ccccc12)c1cc(Cl)ccc1OC	M1 agonist 7.8 | M1 agonist conf inconclusive | M4 agonist ctr inactive
COc1cccc(C(=O)OCc2ccccc2C#N)c1O	M1 agonist -2.2 | M1 agonist conf -27 | M4 agonist ctr -79
Cc1ccc(CS(=O)(=O)CCC(=O)NCCCN2CCCC2=O)cc1	none
c1ccc(-n2ncc3c2ncn2cnnc32)cc1	M1 agonist 27 | M1 agonist conf inactive | M4 agonist ctr inactive
COc1cc(C(=O)N(CCc2ccccc2)C2CC3CCC(C2)N3C)cc(OC)c1OC (configuration not stated)	none
C/C(N)=C(\C#N)C(=O)NCc1ccccn1	none
Cc1noc(C)c1CSc1nnc(-c2ccncc2)n1-c1ccc(Cl)c(Cl)c1	none
O=C(Nc1ccc(Nc2ccccc2)cc1)C1CC1	none
COc1ccc(-c2nnc3sc(-c4ccco4)nn23)cc1OC	M1 agonist 4.3 | M1 agonist conf inactive | M4 agonist ctr inactive
CCOC(=O)c1cccc(NC(=O)CSc2nc3cccnc3n2C)c1	M1 agonist 3.3 | M1 agonist conf inactive | M4 agonist ctr inactive
CC(=O)c1ccc(Cc2cnc(N)s2)cc1	M1 agonist 2.9 | M1 agonist conf inactive | M4 agonist ctr inactive
COc1ccc(Cl)cc1CN1CCN(c2nc(C)cc(C)c2C#N)CC1	M1 agonist 7.4 | M1 agonist conf inactive | M4 agonist ctr inactive
NC(=O)c1ccsc1NC(=O)c1ccc(S(=O)(=O)N2CCCCC2)cc1	M1 agonist 3.1 | M1 agonist conf inconclusive | M4 agonist ctr inactive
CCOc1ccc2[nH]c(S(=O)(=O)CC)nc2c1Cl	none
Cc1ccc2c(COn3nnc4ccc(S(=O)(=O)N(C)C)cc43)cc(=O)oc2c1C	M1 agonist 21 | M1 agonist conf inactive | M4 agonist ctr inactive
Oc1ccccc1C1Nc2cccc3cccc(c23)N1	M1 agonist 2.7 | M1 agonist conf inconclusive | M4 agonist ctr inactive
COc1ccc(OC)c(CN2CCN(C(=O)c3cccs3)CC2)c1	M1 agonist 15 | M1 agonist conf inactive | M4 agonist ctr inconclusive
c1ccc2c(c1)nc(N1CCN(C3CCCCC3)CC1)c1nnnn12	none
CCc1cccc(CC)c1N(COC)C(=O)Cn1ccccc1=N	none
CCOC(=O)CC1=C(C(=O)OCC)C(c2ccc(C)o2)C(C#N)=C(N)O1 (configuration not stated)	none
CSC1=NCCN1C(=O)c1c(-c2ccccc2Cl)noc1C	none
Cc1cc(N)c2ccccc2[n+]1CCCCCCCCCC[n+]1c(C)cc(N)c2ccccc21	none (no result: M1 antag, DUSP1 inh, MMP-13 inhibitor, M1 agonist, Cdc25B inh)
O=C1CN(c2nc3ccccc3n3cnnc23)CC(=O)N1CCc1ccccc1	none
Cc1cc(C)cc(N(CC(=O)NC2CCC(C)CC2)S(=O)(=O)c2c(C)noc2C)c1 (configuration not stated)	none
CCc1cc2c(NCCC(=O)O)ncnc2s1	M1 agonist 11 | M1 agonist conf inactive | M4 agonist ctr inactive
COc1ccc(C(=O)N2CCN(c3ccc(C)c(C)c3)CC2)cc1OC	M1 agonist -2.5 | M1 agonist conf inconclusive | M4 agonist ctr -83
COc1cccc(C2=CC(c3ccccc3)n3ncnc3N2)c1 (configuration not stated)	M1 agonist 33 | M1 agonist conf 159 | M4 agonist ctr 148
CCc1cc2c(NCCO)ncnc2s1	none
CCN(CCO)Cc1cc(=O)oc2c(C)c(C)ccc12	none
CCN(CC)CCN1C(=O)C(=O)/C(=C(/O)c2ccncc2)C1c1ccccc1F (configuration not stated)	M1 agonist 35 | M1 agonist conf inactive | M4 agonist ctr inconclusive
N#Cc1c(-c2cccs2)cc(-c2cccnc2)nc1N	M1 agonist 2.8 | M1 agonist conf inconclusive | M4 agonist ctr inactive
CCCCNC(=O)C(C#N)c1nc2ccccc2nc1N1CCCC1 (configuration not stated)	M1 agonist 54 | M1 agonist conf 856 | M4 agonist ctr 750
CCc1nnc(NC(=O)c2ccc(S(=O)(=O)N3CCCCCC3)cc2)s1	none
CCN(C(=O)COc1cc(=O)n(CC)c2ccccc12)c1cccc(Cl)c1	M1 agonist 4.4 | M1 agonist conf inactive | M4 agonist ctr inactive
COc1cccc(C2=CC(c3ccc(N(C)C)cc3)n3nnnc3N2)c1 (configuration not stated)	none
O=C(CCN1CCN(Cc2ccccc2)CC1)Nc1cccc(Cl)c1	none (no result: M1 antag, M1 agonist)
CCOC(=O)N1CCC(NC(=O)c2cc3c(=O)n(C)c4ccccc4c3n2C)CC1	M1 agonist 2 | M1 agonist conf inconclusive | M4 agonist ctr inactive
COc1cc(-c2nc3n(n2)C(c2cccc(OC)c2OC)C2=C(CCCC2=O)N3)cc(OC)c1OC (configuration not stated)	none
CSc1nc(-c2ccco2)cc(-c2ccccc2)c1C#N	M1 agonist 15 | M1 agonist conf inconclusive | M4 agonist ctr inconclusive
CCOC(=O)c1c(C)oc2c1c(C(c1ccncc1)N1CCOCC1)c(O)c1ccccc12 (configuration not stated)	M1 agonist 3 | M1 agonist conf inconclusive | M4 agonist ctr inactive
Cn1c(C(F)(F)F)nc2c(=O)oc3ccccc3c21	none
CCOC(=O)C1CCCN(C(=O)CCCn2nc(C)n3c(cc4sccc43)c2=O)C1 (configuration not stated)	M1 agonist 42 | M1 agonist conf 335 | M4 agonist ctr inconclusive
CCc1cc(C(=O)Nc2ccccc2)cs1	none (no result: Hsp90 inh)
Cc1[nH]nc2c1C(c1cn[nH]c1-c1ccc(F)cc1)C(C#N)=C(N)O2 (configuration not stated)	none
CCOC(=O)c1sc2nc3n(c(=O)c2c1C)CCC(C)CC3 (configuration not stated)	none
Cc1cc(S(=O)(=O)N2CCN(Cc3ccc4c(c3)OCO4)CC2)cc(C)c1N1CCCC1=O	M1 agonist 3.3 | M1 agonist conf inactive | M4 agonist ctr inactive
O=C(Nc1ccc(S(=O)(=O)N2CCCCC2)cc1)c1ccncc1	M1 agonist -2.9 | M1 agonist conf -22 | M4 agonist ctr -72
c1ccc(N2CCN(c3nc4ccccc4n4nnnc34)CC2)cc1	M1 agonist 17 | M1 agonist conf inconclusive | M4 agonist ctr inconclusive
Cn1c(C(=O)NC2CC2)cc2c(=O)n(C)c3ccccc3c21	none
C[C@H](NC(=O)OC(C)(C)C)c1nnc(SCC(=O)c2ccc(Cl)cc2)o1	M1 agonist 5.5 | M1 agonist conf inactive | M4 agonist ctr inactive

From PubChem
